Laboratory results from PubChem BioAssay (NCATS).
Inconclusive results are not listed. Activity calls are given as the source filed them. Calls follow the shape of the dose curve; as a rule, active = well fitted cell-killing curve with a large enough effect; inconclusive = small, poorly fitted or top-dose-only effect, or effect the other way; inactive = no such curve, though single readings can be large or run the other way.

assay: Quantitative High-Throughput drug screen in 47 multiple myeloma cell lines against the NCATS MIPE library collection: MMM1_PLB cell viability assay (AID 1918976); settings: MMM1 myeloma cells viability, CellTiter-Glo, 48 h; series mostly up to 45.8 µM; also: nearly all actives have a fitted effect of over 35% in size
Text: PI: Beverly A. Mock Ph.D.
Laboratory of Cancer Biology and Genetics,
Center for Cancer Research, National Cancer Institute,
National Institute of Health, Bethesda, Maryland
Drug resistance and disease progression are common in multiple myeloma (MM) patients, underscoring the need for new therapeutic combinations. […] We hypothesized that effective combinations would reduce MYC expression and enhance p16 activity. […] These preclinical data identify potentially useful drug combinations for evaluation in drug-resistant MM and reveal potential mechanisms of combined drug sensitivity.
Described herein is the primary MIPE qHTS used to cherrypick compounds. Validated compounds were then further tested for potential synergistic activiy.
[1] Peat TJ, Gaikwad SM, Dubois W, Gyabaah-Kessie N, Zhang S, Gorjifard S, Phyo Z, Andres M, Hughitt VK, Simpson RM, Miller MA, Girvin AT, Taylor A, Williams D, D'Antonio N, Zhang Y, Rajagopalan A, Flietner E, Wilson K, Zhang X, Shinn P, Klumpp-Thomas C, McKnight C, Itkin Z, Chen L, Kazandijian D, Zhang J, Michalowski AM, Simmons JK, Keats J, Thomas CJ, Mock BA. Drug combinations identified by high-throughput screening promote cell cycle transition and upregulate Smad pathways in myeloma. Cancer Lett. 2023 Aug 1;568:216284. doi: 10.1016/j.canlet.2023.216284. Epub 2023 Jun 24. PMID: 37356470; PMCID: PMC10408729.
SEQUENCE No. (e.g., 1, 2, 3, etc.); […] (e.g., Cells, Incubation, Reagent, etc.); VALUE and DESCRIPTION.
1; Cells; 5 uL; white, solid bottom 1536-well Greiner assay plate.
2; Compounds; 23 nL; Kalypsis pin tool (Wako USA) equipped with a 1536-well pin head to transfer to the assay plates.
3; Incubation; 48 hours; 37C incubation.
4; Reagent;5uL; CellTiter Glo (Promega).
5; Detector; 425V; Luminescence; Viewlux PerkinElmer.
NOTES (numbers refer to Sequence numbers above)
1. The cell-based screening methods employed in this study were like those previously published. Briefly, the corresponding myeloma cell lines were screened in 1,536-well plates with 500 cells, 5-uL per well for inhibition of cell viability (assessed by measuring ATP levels with CellTiterGlo).
2. NCATS MIPE 4.0 library of approved and investigational drugs were added using the Kalypsis pin tool. Wells treated with DMSO only for 100% viability and media only for 0% viability were used as controls.
3. The assay plates were covered and incubated for 48 hours in a 37C, 5% CO2 incubator with controlled humidity.
4. After 48 hours, CellTilter-GloTM luminescent substrate mix (Promega) reagent was added to the assay plate and plates we incubated for 5 min at room temperature.
5. Signal was measured as median relative luminescence units on a ViewLux (PerkinElmer) multiplate reader.
[1] Heske CM, Davis MI, Baumgart JT, Wilson K, Gormally MV, Chen L, Zhang X, Ceribelli M, Duveau DY, Guha R, Ferrer M, Arnaldez FI, Ji J, Tran HL, Zhang Y, Mendoza A, Helman LJ, Thomas CJ. Matrix Screen Identifies Synergistic Combination of PARP Inhibitors and Nicotinamide Phosphoribosyltransferase (NAMPT) Inhibitors in Ewing Sarcoma. Clin Cancer Res. 2017 Dec 1;23(23):7301-7311. doi: 10.1158/1078-0432.CCR-17-1121. Epub 2017 Sep 12. PMID: 28899971; PMCID: PMC6636827.
Potency is read from the fitted curve at half-maximal effect.

Row | SMILES | Potency
1 | Cc1cc(CS(=O)(=O)c2ccccc2)cc(OCc2ccc(CN3CCC[C@H]3CO)cc2)c1 | 13.2 µM (active)
2 | CCN(CC)CCCCNc1nc2cc(Cl)c(Cl)cc2nc1-c1ccc(-c2cccs2)s1 | 9.35 µM (active)
3 | Cc1cc(-c2ncc(CC(=O)Nc3ccc(-c4cnccn4)cn3)cc2C)ccn1 | 16.6 µM (active)
4 | CN(C(Cc1ccc(OS(=O)(=O)c2cccc3cnccc23)cc1)C(=O)N1CCN(c2ccccc2)CC1)S(=O)(=O)c1cccc2cnccc12 (stereo not given) | 5.9 µM (active)
5 | COc1cc2nccc(Oc3ccc(NC(=O)Nc4ccc(F)cc4F)c(F)c3)c2cc1OC | 0.0935 µM (active)
6 | COc1ccc(CCN(C)CCCOc2ccc(S(=O)(=O)c3[nH]c4ccccc4c3C(C)C)cc2)cc1OC | 9.35 µM (active)
7 | COc1ccc2cc1Oc1ccc(cc1)C[C@H]1c3cc(c(OC)cc3CCN1C)Oc1c(OC)c(OC)cc3c1[C@H](C2)N(C)CC3 | 6.62 µM (active)
8 | CO[C@H]1O[C@@H]2O[C@@]3(C)CC[C@@H]4[C@@H](C)CC[C@@H]([C@H]1C)[C@@]24OO3 | 3.72 µM (active)
9 | CN(C)CCCNC(=O)c1ccc(-c2cc(O)c3ncccc3c2)cc1 | 11.8 µM (active)
10 | OC(c1cc(C(F)(F)F)nc2c(C(F)(F)F)cccc12)C1CCCCN1 (stereo not given) | 23.5 µM (active)
11 | CNc1nc(Nc2ccc(C(=O)N3CCOCC3)cc2OC)ncc1Cl | 13.2 µM (active)
12 | COc1cc(Cl)cn2c(-c3cccc(NC4CNC4)n3)cnc12 | 20.9 µM (active)
13 | CN(C)CCOc1ccc(-c2nc(-c3ccc4c(c3)CCC4=NO)c(-c3ccncc3)[nH]2)cc1 | 20.9 µM (active)
14 | CN1CCN(c2cccc(Nc3nc4c(-c5ccc(S(C)(=O)=O)cc5)cccn4n3)c2)CC1 | 16.6 µM (active)
15 | CCC(=C(c1ccc(O)cc1)c1ccc(OCCNC)cc1)c1ccccc1 | 20.9 µM (active)
16 | O=C(CO)N1CCC(c2[nH]nc(-c3ccc(Cl)cc3)c2-c2ccncn2)CC1 | 0.148 µM (active)
17 | O=C(CCCN1CCN(c2ccc(F)cc2)CC1)NC1c2ccccc2CSc2ccccc21 (stereo not given) | 5.9 µM (active)
18 | Cc1cccc(-c2[nH]c(C(C)(C)C)nc2-c2ccc3c(c2)OCO3)n1 | 16.6 µM (active)
19 | Cc1nc(NC(=O)N2CCC[C@@H]2C(N)=O)sc1-c1csc(C(C)(C)C)n1 | 0.935 µM (active)
20 | Cc1ccccc1-n1c(Cn2nc(-c3cccc(O)c3)c3c(N)ncnc32)nc2cccc(C)c2c1=O | 18.7 µM (active)

Row | SMILES | Potency
21 | CC=C(C(=CC)c1ccc(O)cc1)c1ccc(O)cc1 | 16.6 µM (active)
22 | Cc1nn(Cc2ccccc2Cl)c(C)c1CN(C)CC(O)COc1ccc(Cl)cc1 (stereo not given) | 18.7 µM (active)
23 | Clc1ccc(COC(Cn2ccnc2)c2ccc(Cl)cc2Cl)c(Cl)c1 (stereo not given) | 16.6 µM (active)
24 | O=C(c1ccc(C=Cc2n[nH]c3ccccc23)cc1)N1CCNCC1 | 5.26 µM (active)
25 | CCCCCCOC(=O)N=C(N)c1ccc(NCc2nc3cc(C(=O)N(CCC(=O)OCC)c4ccccn4)ccc3n2C)cc1 | 14.8 µM (active)
26 | Cc1ccc(S(=O)(=O)Nc2nc3ccccc3nc2Nc2ccc3nsnc3c2)cc1 | 3.63 µM (active)
27 | Cc1c(C(=O)Nc2ccc(N3C[C@@H](C)O[C@@H](C)C3)nc2)cccc1-c1ccc(OC(F)(F)F)cc1 | 11.8 µM (active)
28 | CO[C@H]1/C=C\O[C@@]2(C)Oc3c(C)c(O)c4c(O)c(c(C=NN5CCN(C6CCCC6)CC5)c(O)c4c3C2=O)NC(=O)C(C)=CC=C[C@H](C)[C@H](O)[C@@H](C)[C@@H](O)[C@@H](C)[C@H](OC(C)=O)[C@H]1C | 5.26 µM (active)
29 | Cc1ccc(NC(=O)c2ccc(CN3CCN(C)CC3)cc2)cc1Nc1nc(-c2cccnc2)cs1 | 18.7 µM (active)
30 | CN(C)N=Nc1nc[nH]c1C(N)=O | 4.69 µM (active)
31 | COc1ccc(-c2ccc3ncc4c(c3c2)n(-c2ccc(N3CCNCC3)c(C(F)(F)F)c2)c(=O)n4C)cn1 | 0.0074 µM (active)
32 | CCOC(=O)N1c2ccc(C(F)(F)F)cc2[C@@H](N(Cc2cc(C(F)(F)F)cc(C(F)(F)F)c2)C(=O)OC)C[C@H]1CC | 8.33 µM (active)
33 | Cc1cccc2c1CC[C@H](CN1CCC(c3c(Cl)cccc3Cl)CC1)C[C@@H]2O | 18.7 µM (active)
34 | CC(C)C[C@H](NC(=O)c1cc2ccccc2s1)C(=O)N1CCN(C(=O)[C@H](CO)NS(=O)(=O)c2ccc(Cl)cc2Cl)CC1 | 18.7 µM (active)
35 | O=S(=O)(O)c1ccc2cc(N=Nc3cc(S(=O)(=O)O)c4cccnc4c3O)ccc2c1 | 3.72 µM (active)
36 | CN1CCC(COc2cnc(-c3cccc(Cn4nc(-c5cccc(C#N)c5)ccc4=O)c3)nc2)CC1 | 0.059 µM (active)
37 | NCC1CCC(C(=O)O)CC1 (stereo not given) | 0.0148 µM (active)
38 | COc1nc(C)cnc1NS(=O)(=O)c1cccnc1-c1ccc(-c2nnco2)cc1 | 5.26 µM (active)
39 | CCC=CC[C@H]1C(=O)CC[C@@H]1CC(=O)OC | 10.5 µM (active)
40 | CCOC(=O)N1CCN([N+]([O-])=NOc2cc(ON=[N+]([O-])N3CCN(C(=O)OCC)CC3)c([N+](=O)[O-])cc2[N+](=O)[O-])CC1 | 6.62 µM (active)
